# Screening data: PubChem, several laboratories
# Most compounds without a hit are left out; they make up all but 4.8% or so of the library.
# ssDAF12 agonist: S. stercoralis DAF-12 activation, primary screen; HEK293 ssDAF-12/GRIP1 lit1-tk-luc reporter, luminescence; % of 3 µM dafachronic acid response; activation, % at 6.8 µM; hit rate 1% among 370,000;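 active = activation above the mean over all tested compounds plus 3 SD, cut at about 0.9% in these data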;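 note: 0% = DMSO-only wells and 100% = 3 µM delta7-dafachronic acid wells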
# DAX1 inh-1: inhibitors of human orphan nuclear receptor DAX1 (NR0B1); P51843; HEK293 Gal4-DAX1 luciferase reporter, luminescence; inhibition, % at 6.75 µM; hit rate 0.99% among 340,000;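 active = inhibition above the mean over all tested compounds plus 3 SD, cut at about 4.2% in these data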;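 note: 0% = DAX1-transfected cells with DMSO and 100% = empty-vector control cells with DMSO; inhibition shows as a rise in luminescence from relieved DAX1 repression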
# Target sequence (P51843 207-470 limits assumed): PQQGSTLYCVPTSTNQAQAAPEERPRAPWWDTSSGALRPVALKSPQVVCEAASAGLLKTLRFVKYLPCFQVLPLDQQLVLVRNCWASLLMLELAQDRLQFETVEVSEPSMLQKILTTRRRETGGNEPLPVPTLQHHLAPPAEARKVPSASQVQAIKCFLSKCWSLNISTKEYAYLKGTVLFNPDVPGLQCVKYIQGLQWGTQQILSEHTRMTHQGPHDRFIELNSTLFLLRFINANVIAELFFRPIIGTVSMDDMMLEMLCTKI
# hcDAF-12 act: H. contortus DAF-12 activation, primary screen. HEK293 hcDAF-12 lit1-tk-luc reporter, luminescence; 0% DMSO, 100% Δ7-dafachronic acid. activation, % at 6.8 µM. hit rate 1.4% among 370,000;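 active = activation above the mean of all tested compounds plus 3 SD, cut at about 5.5% in these data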;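 note: 100% = response to 3 µM Δ7-dafachronic acid high control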
# hgDAF12 agonist: hgDAF-12 agonism, primary luciferase screen; HEK293 GAL4-hgDAF12 UAS-luciferase reporter, agonist luminescence; normalized to butyrate control; activation, % at 6.8 µM; hit rate 1.8% among 370,000;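 active = activation above a cutoff set at the mean of all screened compounds plus 3 SD, cut at about 10% in these data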;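 note: 0% = DMSO wells and 100% = sodium butyrate wells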
# DAX1 inh-2: DAX1 (NR0B1) inhibition, primary screen; inhibition, % at 6.8 µM; hit rate 1.1% among 370,000; AID 652010; HEK293T StAR-luciferase reporter, SF-1/DAX-1 repression relief;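 active = inhibition above the mean over all tested compounds plus 3 SD, cut at about 3.6% in these data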;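 note: 0% = DAX-1 cells with DMSO and 100% = cells lacking DAX-1 with DMSO; higher inhibition means more luminescence from relief of DAX-1 repression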
# Rev-erbA mod: modulates human Rev-erb alpha binding to DNA | hit rate 0.79% among 370,000 | activity, % at 10 µM | Rev-erbα–FITC-DNA binding, fluorescence polarization, 90 min;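 active = activity above about 14%, limit read from the data; passing the limit was not always enough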;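 note: 0% = DMSO wells with 35 nM protein and 100% = DMSO wells with 750 nM protein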
# Rev-erbA confirm: confirmation of modulators of human Rev-erb alpha DNA binding; shares compounds with Rev-erbA mod; Rev-erb alpha FITC-DNA binding, fluorescence polarization, 90 min; activation, % at 25 µM; hit rate 61% among 3,000; AID 1259319;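 active = activation at or above a set limit, or at least 3 SD above the negative control mean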;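 note: 0% = 35 nM protein with DMSO and 100% = 750 nM protein high control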
# RORg DNA counter: RORgamma DNA-binding activity, dose-response counter-screen; IC50, µM; shares compounds with Rev-erbA mod; hit rate 8% among 910; purified RORgamma protein-FITC-DNA binding, fluorescence polarization;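 active = Compounds whose fitted half-maximal concentration for disrupting protein-DNA binding is below 10 micromolar; the record names Rev-erb in its text, so the target is in doubt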
# * = called active by the depositor; i = inactive; nt = no result given.
SMILES,ssDAF12 agonist,DAX1 inh-1,hcDAF-12 act,hgDAF12 agonist,DAX1 inh-2,Rev-erbA mod,Rev-erbA confirm,others
CCN(CC)c1ccc2c(c1)OC(N)=C(C#N)C2c1cccnc1 (stereo not drawn),-1,0,0,0,-1,53*,48*,
COC(=O)[C@]12C[C@H](CC(=O)NCc3cccs3)C(=O)N(CCC3=CCCCC3)C1=C[C@H](C(C)C)O[C@@H]2C1CC1,-2,nt,1,3,-1,1,nt,
CCc1cc2cc(C(=O)Nc3ccc(C)cc3)sc2s1,-1,-1,0,3,0,45*,17*,
O=[N+]([O-])c1ccc(-c2nc(-c3cccs3)c(-c3cccs3)[nH]2)cc1,-1,-2,-2,-3,-3,24*,33*,RORg DNA counter=>40
Cc1cc(N2CCCC2)ccc1/C=C1\NC(=S)N(C)C1=O,-1,1,-1,4,0,30*,50*,RORg DNA counter=>40
CCOc1ccc(CNC(=O)CS(=O)(=O)Cc2nc(-c3ccc(OC)cc3)oc2C)cc1,-1,1,0,-3,0,26*,8,
COc1cc(/C=C(\C#N)c2nc3ccccc3o2)ccc1O,-2,4,1,0,0,43*,60*,RORg DNA counter=>40
COc1ccccc1C=C(C(=O)c1ccccc1)c1ccccc1,-1,nt,-2,1,-1,18*,5,
Cc1ccc2nc(N3CCN(S(=O)(=O)c4ccc(C)c(Cl)c4)CC3)c(C#N)cc2c1,-1,1,2,0,0,189*,145*,RORg DNA counter=i
C[C@@H]1CN([C@@H](C)CO)C(=O)c2cc(Br)cnc2O[C@H]1CN(C)C(=O)c1cccc(F)c1,-1,1,-1,0,0,4,nt,
CC(C)Cc1nc2sc3c(SCC(N)=O)ncnc3c2c2c1CCC2,-1,0,-1,0,0,369*,568*,RORg DNA counter=i
CC(C)Cc1cc(C(=O)Nc2ccc(Br)cc2)no1,0,2,2,4,2,-4,nt,
O=S(=O)(NNc1ncc(C(F)(F)F)cc1Cl)c1ccc(F)cc1F,0,1,3,1,3,-2,nt,
O=C(Nc1ccc(Cl)c(Cl)c1)C1CCCN1S(=O)(=O)c1cccc2cccnc12 (stereo not drawn),-2,nt,-5,-2,-3,-2,nt,
CCOC(=O)c1sc2nc(C)nc(NCCc3ccc(S(N)(=O)=O)cc3)c2c1C,-1,-1,0,0,0,40*,16,
CC(C)COc1ccc(C(=O)Nc2scc(-c3ccc(Cl)cc3Cl)c2C(N)=O)cc1,-1,-1,3,0,-1,31*,29*,
Clc1ccc(-c2nc3ccc(Br)cn3c2Cc2cccc(Cl)c2)cc1,0,nt,2,10,2,25*,19*,
COc1ccc2cc(C#N)c(SCC(=O)Nc3nonc3C)nc2c1,-1,-1,-2,3,0,67*,27*,
OCCN=c1cc(-c2ccccc2)oc2ccc(Cl)cc12,nt,1,nt,nt,nt,nt,nt,
COc1cc2c(cc1OC)CN(C(=O)CSc1nc(N)c(C#N)cc1C#N)CC2,nt,0,nt,nt,nt,37*,47*,RORg DNA counter=>40
COc1cccc(-c2c(C#N)c(SC)nc3cc(C)nn23)c1,-1,1,-2,-1,1,39*,18,
CC(C)OC(=O)CSc1nc2cc3c(cc2cc1C#N)OCO3,-1,1,-2,3,-1,49*,9,
CCOC(=O)c1c(NC(=O)C2CCCO2)sc(C(=O)OC(C)(C)C)c1C (stereo not drawn),-1,-1,1,-1,0,46*,31*,
COC(=O)[C@]12C[C@H](CC(=O)N3CCCC3)C(=O)N(CCc3ccc(OC)c(OC)c3)C1=C[C@H](COCc1ccccc1)O[C@@H]2C,-1,nt,-2,-2,-1,2,nt,
O=C(Nc1nccs1)c1cc(Cl)nc2ccccc12,0,2,2,2,0,2,nt,
SMILES,ssDAF12 agonist,DAX1 inh-1,hcDAF-12 act,hgDAF12 agonist,DAX1 inh-2,Rev-erbA mod,Rev-erbA confirm,others
CC(OC(=O)c1cc(Br)ccc1O)C(=O)NCc1ccc2c(c1)OCO2 (stereo not drawn),0,1,1,1,0,35*,23*,
Clc1cccc(Cc2c(-c3cccc(Cl)c3)nc3ccc(Br)cn23)c1,-1,nt,1,6,2,26*,19*,
COc1cccc(CNC(C)(C)CO)c1OCc1ccc(Cl)cc1,-1,-1,-1,-2,0,-2,nt,
CC(C)n1c(NCc2nc3ccccc3n2C)nc2ccccc21,0,1,0,1,0,-4,nt,
COc1ccc(CCn2c(-c3ccc(OC)cc3)nc3c(c(=O)c4ccccc4n3C)c2=O)cc1,-1,0,1,2,0,50*,31*,RORg DNA counter=>40
Cn1c(C(=O)NC2CCCCCC2)cc2c(=O)n(C)c3ccccc3c21,-2,1,0,1,-1,48*,26*,
Cn1c(=O)[nH]c(=O)c2c1nc(SCC(=O)O)n2CCc1ccccc1,-1,1,0,-1,0,-2,nt,
N#Cc1nc(-c2ccc(OCc3ccc(Cl)cc3)cc2)oc1N1CCOCC1,-1,1,1,-1,0,38*,-3,
CC(=O)c1cc2c(cc1NC(=O)c1cccc(S(=O)(=O)N3CCN(C)CC3)c1)OCO2,0,2,-1,-2,1,20*,5,
Cc1cc(NC(=O)CC(C)(C)C)nc2c1c(=O)oc1ccccc12,-1,0,6.3*,0,0,38*,8,
Cc1ccc(NC(=O)[C@H]2CC(=O)O[C@@H]2c2ccccc2)cc1C,0,nt,2,3,0,1,nt,
Cc1cc(C)cc(NC(=O)CSc2nnc(-c3ccccc3C)o2)c1,-2,0,-1,1,-1,2,nt,
CC1=CC(=C(C#N)C#N)C=C(C)N1CCN1CCN(C(=O)Nc2ccc(Cl)c(Cl)c2)CC1,-2,0,0,-1,0,41*,26*,
O=c1[nH]cnc2c1ncn2C1O[C@H](CO)[C@@H](O)[C@H]1O (stereo partly drawn),nt,nt,nt,nt,nt,-3,nt,
O=C(NCCc1c[nH]c2ccccc12)OCc1cn(Cc2cccc(C(F)(F)F)c2)nn1,-1,nt,-3,-4,1,6,nt,
O=C(C1=C(O)C(=O)N(CCN2CCOCC2)C1c1cccc(O)c1)c1cc2ccccc2o1 (stereo not drawn),0,0,-2,0,-1,2,nt,
Cc1ccccc1C(=O)NC1CCCCN(Cc2cccc(F)c2)C1=O (stereo not drawn),-1,nt,2,-1,0,-2,nt,
